Consider 41 compounds from PubChem BioAssay AID504462 (Sanford-Burnham Center for Chemical Genomics, 2011).

Among all 340,000 compounds or so, about 1,700 (0.5%) were called active. No stated cut-off is given here; in the data, active means inhibition above about 40%; inactive means the rest. Many of the other results were omitted from the sample, so actives are more common in it than they were.

Sequence of Cysteine protease ATG4B (Homo sapiens) (Q9Y4P1 whole entry, looked up): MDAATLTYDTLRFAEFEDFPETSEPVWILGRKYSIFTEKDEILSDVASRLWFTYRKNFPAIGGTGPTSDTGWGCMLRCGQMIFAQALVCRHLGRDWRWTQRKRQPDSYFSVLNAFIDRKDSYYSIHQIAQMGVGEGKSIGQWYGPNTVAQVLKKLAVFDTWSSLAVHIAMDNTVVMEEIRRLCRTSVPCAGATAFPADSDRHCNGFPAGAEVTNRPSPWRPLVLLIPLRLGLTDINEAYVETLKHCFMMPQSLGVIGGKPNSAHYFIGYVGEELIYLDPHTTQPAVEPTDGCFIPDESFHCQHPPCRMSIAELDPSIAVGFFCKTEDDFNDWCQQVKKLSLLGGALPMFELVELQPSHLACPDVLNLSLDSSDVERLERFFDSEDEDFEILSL

The test concerns the target Cysteine protease ATG4B (Homo sapiens) (UniProt Q9Y4P1). The experiment in a line: blockers of ATG4B cysteine protease activity – biochemical, fluorescence, uHTS, primary screen (AID 504462). Conditions: ATG4B cleavage of LC3-PLA2, NBD-HPC fluorescence, 1 h; at 8.33 µM; active compounds read high.
Consider `CC(C)(C)OC(=O)NCCCCCC(=O)N/N=C/c1coc2ccccc2c1=O`, for which the inhibition (commonly the relative decrease from the control value, in per cent) was 14.7% (inactive).

Take `Cc1c([N+](=O)[O-])c(N)nn1C`: the inhibition was -3.74% (inactive).

Consider `CSc1nc(-c2ccco2)nn1C(=O)c1ccccc1Cl`, for which the inhibition is 0.74% (inactive).

Turning to `Cc1cccc(OCCC(=O)OCc2csc(CC(=O)Nc3ccccc3C)n2)c1`, the inhibition is -6.31% (inactive).

For the compound `Cc1nc2sc3c(c2c(=O)n1NC(=O)CCl)CCCC3`, the inhibition was -3.09% (inactive).

On to `CCCn1c(C)cc(-c2csc(NC(=O)CCc3nc4ccccc4c(=O)[nH]3)n2)c1C`, for which the inhibition was -1.22% (inactive).

For `Cc1ccccc1N1CCN(C2CCCN(C(=O)c3ocnc3C)C2)CC1` (stereo unspecified), the inhibition is 4.49% (inactive).

Turning to `CCN(CC)C(=O)c1sc2nc(-c3ccccc3)ccc2c1N`, the inhibition is -13.8% (inactive).

Take `COC(=O)c1c(NC(=O)CSc2nncs2)sc2c1CCCCC2`: the inhibition is -14.5% (inactive).

As for `CC(C)c1nc(SCC(=O)Nc2cccc(C(=O)O)c2)c2c3c(sc2n1)CCCC3`, the inhibition was 68.4% (active).

Consider `Cc1ccc(NC(=S)NCCc2ccc(Cl)cc2)c(C)c1`, for which the inhibition is 5.82% (inactive).

`Nc1c(Cl)cc(-c2csc(N3CCCC3c3nc4cc(Cl)c(Cl)cc4n3CCOCCO)n2)cc1Cl` (stereo unspecified): the inhibition is -22.9% (inactive).

As for `COc1ccc(/C=C2\CCc3ccccc3C2=O)c(OC)c1OC`, the inhibition is 41.9% (active).

Take `CCOC(=O)c1cnn(Cc2ccccc2Cl)c1N`: the inhibition was -5.17% (inactive).

Regarding `CCC(=O)c1cc2c(cc1NC(=O)c1cccs1)OCCO2`, the inhibition was -18.9% (inactive).

Take `COc1ccc(NC(=O)CNc2cc(S(=O)(=O)N3CCOCC3)ccc2N2CCOCC2)c(OC)c1`: the inhibition is -0.66% (inactive).

In the case of `CCOC(=O)N1CCC(NC(=O)Cn2cc3c(n2)CCCCC3)CC1`, the inhibition is -3.87% (inactive).

In the case of `Cn1cc(Cl)c(C(=O)NNC(=S)Nc2cccc(Cl)c2)n1`, the inhibition is -0.09% (inactive).

Take `COc1ccc(S(=O)(=O)/N=C2\C=C(NS(=O)(=O)c3ccccc3)C(=O)c3ccccc32)cc1`: the inhibition is -24.5% (inactive).

Consider `FC(F)(F)Oc1ccc(NC(=S)NCc2ccccc2)cc1`, for which the inhibition is 40.2% (active).

On to `O=C(N[C@@H](Cc1c[nH]c2ccccc12)C(=O)O)OCC1c2ccccc2-c2ccccc21`, for which the inhibition was 61.3% (active).

For the compound `COC(=O)[C@H](Cc1ccccc1)NC(=O)[C@@H]1C[C@H]1[C@@H](NC(=O)OCc1ccccc1)c1ccccc1`, the inhibition is 3.57% (inactive).

As to `Cc1ccc(C(=O)OC2=CC(=O)CC(C)(C)C2)cc1`, the inhibition is -11.7% (inactive).

With `O=c1cc(C(F)(F)F)[nH]c(=O)n1C1CCCCC1`, the inhibition is -7.77% (inactive).

Take `FC(F)(F)c1cccc(NC(=S)Nc2cccc(Cl)c2)c1`: the inhibition was 44.3% (active).

`O=C(CCc1ccccc1)Nc1ccc(NC(=O)C2CC2)nc1`: the inhibition was -15.9% (inactive).

In the case of `Cc1ccccc1OCc1nnc(SCC(=O)N2c3ccccc3Sc3ccc(Cl)cc32)o1`, the inhibition was -8.7% (inactive).

Turning to `Cc1ccc(C2=N/C(=C\c3ccc(OS(=O)(=O)c4ccc(C)cc4)cc3)C(=O)O2)cc1`, the inhibition was -3.55% (inactive).

As for `CCc1ccc2c(c1)C(c1ccc([N+](=O)[O-])cc1)=NNC(c1ccccc1)=N2`, the inhibition is 61% (active).

As to `CCN1C(=O)/C(=C\N2CCN(c3cccc(Cl)c3)CC2)SC1=S`, the inhibition is 1.01% (inactive).

For `Cn1c2c(c(=O)n(C)c1=O)C(c1ccc(O)cc1)Nc1ccccc1O2` (stereo unspecified), the inhibition was -5.48% (inactive).

Regarding `CC1(C)CC(=O)C=C(NCCCN2CCCC2=O)C1`, the inhibition is 2.66% (inactive).

Take `COc1ccc2c(c1)CCc1c(C(=O)N3CCCC3)noc1-2`: the inhibition was -6.35% (inactive).

For the compound `O=C(CSc1ncn[nH]1)Nc1nc(-c2cccc([N+](=O)[O-])c2)cs1`, the inhibition is -6.82% (inactive).

With `COc1ccc(NC(=O)CC2SC(N3CCCCC3)=NC2=O)cc1OC` (stereo unspecified), the inhibition is -1.9% (inactive).

As to `CCOC(=O)N/N=C/c1cn(Cc2ccccc2Cl)c2ccccc12`, the inhibition is 48% (active).

Turning to `CSCCC(NS(=O)(=O)c1ccc2c(c1)oc(=O)n2C)C(=O)NCc1ccccc1` (stereo unspecified), the inhibition was -9.32% (inactive).

As for `O=C(COCc1cc(-c2ccc3c(c2)OCO3)on1)N1CCN(c2cccc(Cl)c2)CC1`, the inhibition was 5.35% (inactive).

Consider `Cc1ccccc1/C=C\c1nc(O)c([N+](=O)[O-])c(=O)[nH]1`, for which the inhibition is 4.7% (inactive).

Consider `Cc1nn(-c2ccccc2)c(C)c1/C=N/NC(=O)CSc1nc2ccccc2c(=O)n1-c1ccccc1`, for which the inhibition is 45.1% (active).

Consider `COC(=O)c1c(NC(=O)CN(c2ccc(C)c(C)c2)S(C)(=O)=O)sc2c1CCCC2`, for which the inhibition was -3.55% (inactive).
